# KB-3-1 cytotox: qHTS assay for MDR1-selective chemotherapeutics: Primary screen using the parental adenocarcinoma cell KB-3-1 | actives 1.4% (n = 400,000) | KB-3-1 viability, CellTiter-Glo ATP luminescence, 72 h | Potency, µM (titrated, usually from 46.1 µM), actives largely listed as cytotoxic; further: potency means the concentration at half of the fitted maximal effect; nearly all actives have a fitted effect of over 60% in size
#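 Here the drug-naive KB-3-1 line serves as comparator for MDR sub-line selectivity; cells received compound titrations, 72 h at 37 °C, then CellTiter-Glo readout.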
# HT1080NT lethal: qHTS for induction of synthetic lethality in tumor cells producing 2HG: qHTS for the HT-1080-NT fibrosarcoma cell line; HT-1080-NT fibrosarcoma viability, CellTiter-Glo ATP luminescence, 48 h; Potency, µM (titrated, usually from 46.1 µM), inactives show at the highest dose activity, negative = less viability, most hits filed as cytotoxic; AID 686970, 2013; actives 1.6% (n = 360,000);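 further: NT is the 2HG producing partner of a matched IDH1 knockdown line; potency means the concentration at half of the fitted maximal effect; 0% = DMSO-treated cells and -100% = media-only wells without cells; nearly all actives have a fitted effect of over 55% in size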
#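 Viability of the 2HG-overproducing fibrosarcoma line after 48 hours of compound exposure at 37 degrees C was determined by luminescence with CellTiter-Glo, and concentration-effect curves were then fitted and categorized.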
# IL-1B inflam inh: qHTS for Inhibitors of Inflammasome Signaling: IL-1-beta AlphaLISA Primary Screen. THP-1 LPS/ATP IL-1B secretion, AlphaLISA, 16 h; stronger effect = lower value. activity change, % at 57.5 µM. actives 4.7% (n = 360,000). AID 743279, 2014; in the data active means activity change below about -50%; inconclusive means mostly about -30% to -49%
#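 Secreted IL-1B measured by AlphaLISA bead assay after 16 h compound exposure of THP-1 cells; compounds (final up to 57.5 uM) added 1 h before LPS (250 ng/mL) and ATP (1.25 mM) stimulation; lower signal means less secretion.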
# HT1080 IDH1KD tx: qHTS for induction of synthetic lethality in tumor cells producing 2HG: qHTS for the HT-1080-IDH1KD cell line; actives 2% (n = 360,000); AID 686971, 2013; Potency, µM (highest dose often 46.1 µM), inactives show top-dose activity, negative = toxicity, usual class: cytotoxic; HT-1080 IDH1 knockdown viability, ATP luminescence, 48 h;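 further: potency means the concentration at half of the fitted maximal effect; 0% = DMSO wells and -100% = cell-free medium wells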
#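 HT-1080-IDH1KD cells (IDH1 knocked down), 750/well in RPMI with 5% FBS, treated with compound 48 h at 37 degrees C. Viability by CellTiter-Glo luminescence, normalised to DMSO and no-cell wells; concentration-response curves classed.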
# KB-V1 MDR tox: qHTS assay for MDR1-selective chemotherapeutics: Primary screen using the drug-selected MDR subline cells KB-V1; KB-V1 MDR cells viability, CellTiter-Glo, 72 h; Potency, µM (highest dose often 46.1 µM), actives largely listed as cytotoxic; actives 3.4% (n = 400,000); further: potency means the concentration at half of the fitted maximal effect; nearly all actives have a fitted effect of over 60% in size
#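 KB-V1 cells (P-gp-expressing MDR subline of KB-3-1) in phenol-red-free DMEM with 10% FBS were exposed to library compounds over a concentration series for 72 h at 37 degrees C. Viability read by CellTiter-Glo luminescence; concentration-effect curves fitted after normalization.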
# Active calls of the source: *; i = inactive; ? = inconclusive; . = no result shown; ! = not active in a repeat; [ ] = another dose, or the depositor's remark. Hits are enriched below; roughly 8.8% of the tested compounds scored in any of these assays. Unless noted, the call rests on the fitted dose curve; in most records, active means well fitted curve in the direction sought with a large enough effect; inconclusive means small, poorly fitted or top-dose-only effect, or another doubt; inactive means no such curve, though single readings can be large; an effect the other way counts as inactive or inconclusive. Unless noted, on the % scale 0 is the no-effect control and ±100 the full control effect.
SMILES,KB-3-1 cytotox,HT1080NT lethal,IL-1B inflam inh,HT1080 IDH1KD tx,KB-V1 MDR tox
CCC(=O)c1ccc(Oc2ccc(C(=O)c3ccc(C)cc3)cc2[N+](=O)[O-])cc1,i,-5%,-80*,-12%,i
COc1ccc(-n2cnnc2SCC(=O)NC2CCCc3ccccc32)cc1 (stereo not drawn),i,5%,0,-2%,?
CCc1nnc(NC(=O)CCc2ccc(C)o2)s1,i,-3%,-11,?,i
COc1ccc(-c2cn(Cc3ccc(C)cc3)nn2)cc1,i,2%,10,-4%,?
Cc1ccccc1NC1=C/C(=N\S(=O)(=O)c2cccs2)c2ccccc2C1=O,?,5.8µM*,-94*,7.3µM*,7.3µM*
CC(C)CCNC(=O)CSc1nc2ccccc2c(=O)[nH]1,i,8%,39,-26%,16µM*
COc1cc(/C=C/c2cc(C(F)(F)F)[nH]c(=O)n2)cc(OC)c1OC,?,?,-101*,29µM*,i
O=C(COc1ccccc1Br)N1CCN(c2ccccc2)CC1,i,9%,-10,-3%,18µM*
O=C(c1cc(N2C(=O)C3C4CCC(C4)C3C2=O)ccc1Cl)N1CCN(c2ccc(F)cc2)CC1 (stereo not drawn),?,-2%,0,-4%,2.6µM*
CCCCn1c(SCC(=O)NCc2ccccc2)nc2ccc(N3CCOCC3)cc2c1=O,i,3%,-8,-13%,?
COc1ccc(-c2nc3scc(-c4ccccc4)n3n2)cc1,?,2%,79,-19%,18µM*
O=C(CCNS(=O)(=O)c1ccccc1Cl)N1CCN(c2ccccn2)CC1,?,3%,0,7%,16µM*
Cc1ccc(Cn2cccc2C2=NC(C)(C)CO2)cc1,i,.,.,.,?
O=C(OCc1cccc([N+](=O)[O-])c1)c1ccc2ccccc2n1,i,8%,25,18%,i
COc1c(Br)cc([N+](=O)[O-])c(OC)c1C(=O)NC(=O)Nc1c(Cl)cccc1Cl,i,-4%,39,-18%,?
CCOC(=O)N1CCN(S(=O)(=O)c2ccc(OC)c(Cl)c2)CC1,i,9%,2,13%,i
O=C(CCl)N1c2ccccc2Sc2ccc3ccccc3c21,i,18µM*,-104*,?,?
CCCCCCCCCCCCCCCC[n+]1ccc(CC(O)c2c(C)[nH]c3ccccc23)c2ccccc21 (stereo not drawn),16µM*,.,.,.,16µM*
O=C(NCC(c1cccs1)N1CCOCC1)c1cnc(Cl)c(Cl)c1 (stereo not drawn),.,?,-98*,-2%,.
Cc1cc(NC(=O)COC(=O)C(Nc2ccc(C(F)(F)F)cc2Cl)C(C)C)no1 (stereo not drawn),i,18µM*,-13,?,i
CCCOc1cccc(C(=O)Nc2ccc(CN3CCOCC3)cc2)c1,i,1%,-53*,-15%,i
COC(=O)C1N2C(=O)N(C)[C@H](C(=O)OC)[C@H]2SC1(C)C (stereo partly drawn),i,.,.,.,i
Cc1ccc(NC(=O)CSc2nnc(-c3ccccc3C)o2)cc1C,i,23%,?,4%,i
Cn1c(CN2CCCCC2)nc2cc(NC(=O)c3ccccc3Cl)ccc21,?,-18%,14,?,15µM*!
CCOc1ccccc1OCC(=O)Nc1nnc(C)s1,i,-21%,-58*,-4%,i
SMILES,KB-3-1 cytotox,HT1080NT lethal,IL-1B inflam inh,HT1080 IDH1KD tx,KB-V1 MDR tox
CN(C)c1ccc(/C=C/c2sc3ccccc3[n+]2CCCCI)cc1,?,.,.,.,23µM*
O=S(=O)(NCCS(=O)(=O)N1CCN(c2ccc(F)cc2)CC1)c1ccc(F)cc1,i,-6%,31,0%,?
Cc1cc(SCC(=O)NCC2CCCO2)nc2ccccc12 (stereo not drawn),i,1%,22,5%,i
COc1ccc(/C=N/NC(=O)c2ccn[nH]2)cc1CSc1ccccn1,i,8%,0,15%,i
COc1ccc2nc(N/C(N)=N/C(=S)Nc3cccc(C)c3)nc(C)c2c1,?,-7%,-56*,-9%,i
FC(F)(F)c1cccc(Nc2nc(N3CCOCC3)nc(N3CCOCC3)n2)c1,?,4%,-6,2%,i
CC(C)(C)c1ccc(C(=O)Nc2cccc([N+](=O)[O-])c2)cc1,?,-17%,-98*,-7%,12µM*
O=C(CCCC(=O)N/N=C\c1ccccn1)N/N=C\c1ccccn1,i,3%,0,-1%,i
O=C(Nc1cccc2c1CCCC2)c1ccc(Cl)c([N+](=O)[O-])c1,?,-13%,-73*,-6%,?
Cc1cc(-c2nnc3n2CCCCC3)c(C)n1-c1ccccc1,?,2%,?,1%,21µM*
Cc1ccc(/C=N/Nc2cccc3cccnc23)c(O)c1,i,-2%[9.24 µM],0,?,i
CCCN(CCC)CCCNC(=O)C1CCC(CNS(=O)(=O)c2ccc(NC(C)=O)cc2)CC1 (stereo not drawn),i,.,.,.,?
CCn1cc(CN2CCCC(C(=O)Nc3ccc(-c4nc5ccccc5[nH]4)cc3)C2)c(C)n1 (stereo not drawn),i,-22%,?,?,i
